Assay outcomes deposited in PubChem by The Scripps Research Institute Molecular Screening Center.
Shown are actives, neighbours in structure and some others; about 1.8% of the full set was active somewhere.
PAD4 inh = PAD4 (human) enzyme inhibition; Q9UM07; recombinant PAD4, RCA probe fluorescence polarization; inhibition, % at 6.36 µM; 0.41% of 330,000 active;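 active = percent inhibition above a cutoff equal to the mean of all tested compounds plus 3 SD, cut at about 15% in these data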
GSTO1 counter = blocks human GSTO1 in RBBP9 counter-screen. 1.1% of 300,000 active. recombinant GSTO1, activity-based probe fluorescence polarization. inhibition, % at 5.96 µM. P78417;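 active = inhibition above the campaign mean inhibition plus 3 SD, cut at about 35% in these data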
Target sequence (P78417 whole entry, looked up): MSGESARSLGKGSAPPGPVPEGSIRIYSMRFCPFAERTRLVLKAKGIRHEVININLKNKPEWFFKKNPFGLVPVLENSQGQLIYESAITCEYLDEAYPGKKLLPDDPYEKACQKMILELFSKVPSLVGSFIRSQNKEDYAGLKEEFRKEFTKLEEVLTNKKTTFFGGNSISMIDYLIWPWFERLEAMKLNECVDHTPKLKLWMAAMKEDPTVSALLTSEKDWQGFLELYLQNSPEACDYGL
LYPLA2 inh = counter-screen for PME1 inhibitors: inhibitors of human LYPLA2 | O95372 | recombinant LYPLA2, FP-Rh probe fluorescence polarization | inhibition, % at 5.9 µM | 0.38% of 320,000 active;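 active = inhibition above the screen-wide mean plus 3 SD, limit set per campaign, cut at about 26% in these data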
Target sequence (O95372 whole entry, looked up): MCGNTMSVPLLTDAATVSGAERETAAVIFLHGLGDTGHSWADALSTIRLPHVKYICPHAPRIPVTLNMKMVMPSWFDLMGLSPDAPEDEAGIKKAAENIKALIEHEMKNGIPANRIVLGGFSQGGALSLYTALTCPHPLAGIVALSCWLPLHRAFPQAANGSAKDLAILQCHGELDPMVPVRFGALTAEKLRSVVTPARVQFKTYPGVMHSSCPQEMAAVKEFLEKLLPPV
PME-1 inh = blocks human protein phosphatase methylesterase 1; Q9Y570; recombinant PME-1, FP-Rh probe fluorescence polarization; inhibition, % at 5.9 µM; 0.53% of 320,000 active; AID 2130;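 active = inhibition above the campaign mean of all compounds plus 3 SD, cut at about 26% in these data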;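 also: competitive labeling of PME-1 active site by serine hydrolase directed probe; inhibitors block probe labeling so polarization falls and inhibition rises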
LYPLA1 counter = counter-screen for PME1 inhibitors: inhibitors of human LYPLA1. AID 2174. 0.16% of 320,000 active. O75608. inhibition, % at 5.9 µM. recombinant LYPLA1, FP-Rh probe fluorescence polarization;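 active = inhibition above the mean of all tested compounds plus 3 SD, set per campaign, cut at about 14% in these data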;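 also: inhibitors block serine hydrolase probe labeling of LYPLA1 so polarization falls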
Fam108B counter = blocks mouse Fam108B hydrolase in RBBP9 counter-screen; recombinant Fam108B, FP-Rh probe fluorescence polarization; inhibition, % at 9.51 µM; 0.33% of 300,000 active; AID 1947;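 active = inhibition above the screen mean inhibition plus 3 SD, computed separately per campaign, cut at about 18% in these data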;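 also: inhibitors lower polarization as less probe binds the enzyme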
GSTO1 inh conf = GSTO1 (human) inhibition, confirmation. shares compounds with GSTO1 counter. recombinant GSTO1, probe fluorescence polarization. inhibition, % at 5.96 µM. 54% of 2,400 active. AID 2176;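 active = inhibition above the primary screen's cutoff, its mean inhibition plus 3 SD, cut at about 35% in these data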;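 also: loss of polarization as inhibitors block binding of rhodamine sulfonate ester activity probe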
GSTO1 ABPP inh = blocks recombinant human glutathione S-transferase omega 1; shares compounds with GSTO1 counter; AID 463110; inhibition, % at 1 µM; 30% of 130 active; recombinant GSTO1, gel ABPP SE-Rh probe fluorescence;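 active = inhibition of the enzyme GSTO1 above about 75%, limit read from the data; inactive = inhibition below that limit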
Of the large screens only hits and unclear results are named; the others gave an inactive call (follow-up assays come after a bar, where shown).

NC(=O)c1ccc(NC(=O)COC(=O)CCCN2C(=O)c3cccc4cccc(c34)C2=O)cc1	none
Cc1cc(CSc2ccccc2)ccc1NC(=O)c1ccc(C)c([N+](=O)[O-])c1	none
Cc1ccc2occ(/C=N/NC(N)=S)c(=O)c2c1	none
Cc1nn(-c2ccccc2)c2c1C(c1ccco1)C(C#N)=C(N)O2 (centres undefined)	GSTO1 counter 41 | GSTO1 inh conf inactive
Cc1cccc(CNC(=O)Cn2ccc3cc(S(=O)(=O)N4CCCC4)ccc32)c1	none
CC(OC(=O)c1ccc([N+](=O)[O-])s1)C(=O)Nc1ncc(Cl)cc1Cl (centres undefined)	GSTO1 counter 46.4 | GSTO1 inh conf inactive
CC(OC(=O)c1cc(O)c2ccccc2c1O)C(=O)Nc1ccc(C(N)=O)cc1 (centres undefined)	GSTO1 counter 48 | GSTO1 inh conf 56
CCOC(=O)C1=C(C)N(c2ccccc2)C(=O)/C1=C\c1ccco1	none
O=[N+]([O-])c1ccccc1N/N=C/c1cccc(O)c1O	GSTO1 counter 49 | GSTO1 inh conf inactive
CC(C)[C@H](NC(=O)c1cccc(CN(Cc2ccccc2)C(=O)c2ccccc2)c1)C(=O)O	none
O=[N+]([O-])c1cc(Br)cc(C=Nc2ccc3c(c2)OCO3)c1O	GSTO1 counter 43 | GSTO1 inh conf 38
Cc1ccccc1NC(=O)CSc1nnc(-c2ccco2)c(-c2ccco2)n1	GSTO1 counter 55 | GSTO1 inh conf inactive
CN(C)C(=O)c1ccc(-n2cccn2)nc1	none
CCCc1ccccc1OCCNS(=O)(=O)c1cc2c(cc1C)OCC(=O)N2	GSTO1 counter 43.2 | GSTO1 inh conf inactive
Cc1cccc(C)c1NC(=O)c1cccc2c1-c1ccccc1C2=O	none
Cc1c(C(=O)Nc2ccc(S(=O)(=O)N(C)C3CCN(C)CC3)cc2)oc2c(Cl)cccc12	none
CCOc1ccc(N(CC(=O)NC2CCCCC2)S(=O)(=O)c2ccccc2)cc1	none
CCOC(=O)Cn1c(=O)oc2cc(S(=O)(=O)Nc3ccc(N(CC)CC)cc3C)ccc21	GSTO1 counter 68 | GSTO1 inh conf 62
O=C(NC1(C(F)(F)F)Oc2ccccc2O1)N1CCCC1	GSTO1 counter 48 | GSTO1 inh conf inactive
N#C/C(=C(/O)CCl)c1nc2ccccc2[nH]1	GSTO1 counter 84 | GSTO1 inh conf 94
COc1cc(C(=O)NC(=S)N2CCN(C)CC2)cc(OC)c1OC	none (no result: GSTO1 counter, LYPLA2 inh, PME-1 inh, LYPLA1 counter, Fam108B counter)
C=CCn1c(SCC(=O)c2ccc(O)c(O)c2)nnc1-c1ccccc1OC	GSTO1 counter 40.9 | GSTO1 inh conf inactive
O=C(NNC(=O)c1cc(Br)c(Br)s1)c1ccncc1	none (no result: GSTO1 counter, Fam108B counter)
CCc1ccc([C@H]2C(C(=O)O)=C[C@@H](CC3CCCC3)N2S(=O)(=O)c2ccc(C)cc2)cc1	none (no result: GSTO1 counter, LYPLA2 inh, PME-1 inh, LYPLA1 counter, Fam108B counter)
O=C(N/N=C/c1ccc(O)c(O)c1O)/C(=C/c1ccc([N+](=O)[O-])cc1)NC(=O)c1ccccc1	GSTO1 counter 54.0 | GSTO1 inh conf inactive
N#CC(=C=[N-])c1nc2ccccc2nc1-[n+]1cccc(NC(=O)c2ccccc2)c1	GSTO1 counter 59.0 | GSTO1 inh conf inactive
O=C1CC(c2ccccc2Cl)=NN(c2ncnc3ccccc23)C1=O	none
COC1=C(c2ccccc2)C(=O)c2ccccc2C1=O	GSTO1 counter 43.9 | GSTO1 inh conf 35.5
CCOc1ccc(C=Nc2cccc3ncccc23)cc1	none
COc1ccc(/C=C/C(=O)c2ccc(OC)cc2OC)c(OC)c1	none
CCC(C(=O)OCC(=O)Nc1ccc(Cl)c(S(=O)(=O)N(C)C)c1)c1ccccc1 (centres undefined)	GSTO1 counter 65 | GSTO1 inh conf inactive
CCC(=O)OC1(C)C(=O)C=C2C=C(CCCCNC(=O)OC(C)(C)C)OC=C2C1=O (centres undefined)	none
Clc1ncccc1-c1nnn(-c2ccccc2)n1	GSTO1 counter 57.8 | GSTO1 inh conf inactive
O=C1c2ccccc2C(=O)N1CC(O)COc1ccccc1Cl (centres undefined)	none
C=CCSc1nsc(NC(=O)Nc2ccc(F)cc2)n1	none
O=S(=O)(Nc1ccncc1)c1cc(Cl)c(Cl)cc1Cl	none
[O-][N+]1=c2ccc(Nc3ccccc3)cc2=NC12CCCCC2	GSTO1 counter 58 | GSTO1 inh conf 35
CCCCCCCN(C(=O)CCl)c1ccccc1C	GSTO1 counter 101 | GSTO1 inh conf 96 | GSTO1 ABPP inh inactive
N#CC(=C=[N-])c1nc2ccccc2nc1-[n+]1cccc(NC(=O)c2ccc(F)cc2)c1	GSTO1 counter 58.9 | GSTO1 inh conf inactive
COc1ccc(C(=O)N/N=C/c2ccc(OC)c(COc3ccccc3)c2)cc1	none
COc1ccc(OC)c(CC(=O)Nc2cc(S(=O)(=O)N3CCCCC3)ccc2C)c1	none (no result: GSTO1 counter, Fam108B counter)
Cn1c(C(=O)O)c(CC(=O)N2CCC(Cc3ccccc3)CC2)c2ccccc21	GSTO1 counter 41.8 | GSTO1 inh conf inactive
COC(=O)C(N)Cc1ccc(O)c(O)c1 (centres undefined)	GSTO1 counter 89.5 | GSTO1 inh conf inactive
O=C(CCl)Nc1cccc(Oc2ccccc2)c1	GSTO1 counter 71 | GSTO1 inh conf 97
O=C1NN(c2ccccc2)C(=O)/C1=C\c1coc2ccc(O)cc2c1=O	GSTO1 counter 50 | GSTO1 inh conf 36
Cc1cc(C)nc(SCC(=O)Nc2ccc(Br)cn2)n1	none
S=C(NCCc1c[nH]c2ccccc12)NC1CCCCC1	GSTO1 counter 51.0 | GSTO1 inh conf inactive
CC(=NC1CC1)c1c(-c2ccccc2)[nH]n(-c2nc3ccccc3s2)c1=O	none
C/C(=N/NC(=O)CCc1c(C)n[nH]c1C)c1cccc([N+](=O)[O-])c1	none
COc1cccc(-c2cc(C(=O)Nc3cnn(Cc4ccccc4C)c3)no2)c1	none
O=[N+]([O-])c1ccc(S(=O)(=O)N2CCC3(CC2)OCCN3S(=O)(=O)c2cccs2)cc1	none
O=C(CC1C(=O)NCCN1Cc1ccccc1)NCCC1=CCCCC1 (centres undefined)	none
O=[N+]([O-])c1cc([N+](=O)[O-])c2cc3ccccc3nc2c1	GSTO1 counter 39.3 | GSTO1 inh conf inactive
CC(NC(=O)c1ccc(F)cc1)C(=O)NC1=NCCS1 (centres undefined)	none
CC(=O)N1N=C(c2cccc([N+](=O)[O-])c2)OC1c1ccc(Br)cc1 (centres undefined)	none
CN1c2ccccc2N(C)C1(C)c1ccccc1	GSTO1 counter 50 | GSTO1 inh conf inactive
CCCC(=O)Nc1ccc(C(=O)NNC(=S)NC(=O)c2ccc(Br)o2)cc1	GSTO1 counter 44 | GSTO1 inh conf inactive
Cc1nc(-c2ccc(O)c(O)c2)cs1	GSTO1 counter 42 | GSTO1 inh conf inactive
COc1ccccc1N(O)C1CC(=O)N(c2ccc(Br)cc2)C1=O (centres undefined)	GSTO1 counter 51.0 | GSTO1 inh conf inactive
